# Test results published in the supplement of paper PMC10849652.
# Of roughly 8,800 targets only a part is listed; those with a hit were picked by preference. About 0.5% of all pairs of compound and target were hits. Unmarked numbers belong to inactive results.
# Compound: C1=CC=C(C=C1)[C@H](COC2=CC3=C(C=C2)NC(=O)N3)NC(=O)C4=CC=CN(C4=O)CC5=CC(=C(C=C5)F)F
# Test: log2 fold change, soluble protein after heating vs DMSO (PISA); higher = thermal stabilisation; K562 lysate, 10 uM; active = over 0.2 and 3.5 SD of the protein, either way, in both replicates (recomputed)
# How it was run: (§1)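 Values give the log-two fold change in thermal stability against solvent controls, from duplicates. Crude K562 extract at 1 mg/mL protein, made by dounce homogenisation in PBS pH 7.4 with 1 mM MgCl2, was treated with 10 μM compound for 30 min. After 3 min heating across 48°C-58°C, aliquots were pooled, adjusted to 0.5% NP-40 at 4°C and centrifuged at 21,000xg for 90 min. The supernatant was measured by TMTpro 16plex LC-MS/MS with channel sums equalised.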
# UniProt O75569, sequence (O75569 whole entry, looked up): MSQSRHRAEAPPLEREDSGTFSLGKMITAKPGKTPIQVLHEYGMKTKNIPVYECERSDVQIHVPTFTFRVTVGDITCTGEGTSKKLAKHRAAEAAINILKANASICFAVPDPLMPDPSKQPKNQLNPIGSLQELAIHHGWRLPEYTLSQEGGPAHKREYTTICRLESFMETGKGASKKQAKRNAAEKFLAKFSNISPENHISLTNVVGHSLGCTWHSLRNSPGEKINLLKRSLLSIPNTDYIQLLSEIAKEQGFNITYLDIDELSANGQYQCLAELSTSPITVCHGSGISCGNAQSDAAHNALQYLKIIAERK
# UniProt Q96LW4, sequence (Q96LW4 whole entry, looked up): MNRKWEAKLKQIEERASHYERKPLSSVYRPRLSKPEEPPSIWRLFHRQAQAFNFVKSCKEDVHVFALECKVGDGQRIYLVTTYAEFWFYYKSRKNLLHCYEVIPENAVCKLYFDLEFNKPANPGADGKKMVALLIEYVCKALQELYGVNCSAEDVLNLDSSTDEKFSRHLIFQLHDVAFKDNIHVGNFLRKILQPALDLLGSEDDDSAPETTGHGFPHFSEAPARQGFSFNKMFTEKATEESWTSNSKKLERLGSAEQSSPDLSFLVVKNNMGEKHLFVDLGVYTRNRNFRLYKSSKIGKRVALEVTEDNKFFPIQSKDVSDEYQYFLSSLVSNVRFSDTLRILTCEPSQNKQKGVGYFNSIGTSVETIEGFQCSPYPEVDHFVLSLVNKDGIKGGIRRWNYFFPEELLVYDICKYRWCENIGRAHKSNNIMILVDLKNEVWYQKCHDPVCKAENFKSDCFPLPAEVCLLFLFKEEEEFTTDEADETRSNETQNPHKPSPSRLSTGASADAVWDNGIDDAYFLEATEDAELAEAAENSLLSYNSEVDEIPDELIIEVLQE
# UniProt Q99541, sequence (Q99541 whole entry, looked up): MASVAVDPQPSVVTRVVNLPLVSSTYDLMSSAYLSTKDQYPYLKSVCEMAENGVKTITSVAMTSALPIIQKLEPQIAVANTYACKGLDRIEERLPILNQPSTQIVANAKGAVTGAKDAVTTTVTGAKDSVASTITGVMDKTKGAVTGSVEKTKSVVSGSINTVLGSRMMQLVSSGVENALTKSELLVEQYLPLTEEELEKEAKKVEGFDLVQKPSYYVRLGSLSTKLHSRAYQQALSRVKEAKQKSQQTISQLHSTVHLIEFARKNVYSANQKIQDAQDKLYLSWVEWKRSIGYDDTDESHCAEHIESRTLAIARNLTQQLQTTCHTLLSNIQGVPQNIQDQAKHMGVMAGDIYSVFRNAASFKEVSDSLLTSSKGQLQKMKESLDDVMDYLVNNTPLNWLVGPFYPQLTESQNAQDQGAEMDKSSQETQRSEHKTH
# UniProt Q15004, sequence (Q15004 whole entry, looked up): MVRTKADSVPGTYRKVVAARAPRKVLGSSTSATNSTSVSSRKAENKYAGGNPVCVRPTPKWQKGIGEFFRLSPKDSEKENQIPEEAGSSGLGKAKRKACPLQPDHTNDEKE
# UniProt Q8NEB9, sequence (Q8NEB9 whole entry, looked up): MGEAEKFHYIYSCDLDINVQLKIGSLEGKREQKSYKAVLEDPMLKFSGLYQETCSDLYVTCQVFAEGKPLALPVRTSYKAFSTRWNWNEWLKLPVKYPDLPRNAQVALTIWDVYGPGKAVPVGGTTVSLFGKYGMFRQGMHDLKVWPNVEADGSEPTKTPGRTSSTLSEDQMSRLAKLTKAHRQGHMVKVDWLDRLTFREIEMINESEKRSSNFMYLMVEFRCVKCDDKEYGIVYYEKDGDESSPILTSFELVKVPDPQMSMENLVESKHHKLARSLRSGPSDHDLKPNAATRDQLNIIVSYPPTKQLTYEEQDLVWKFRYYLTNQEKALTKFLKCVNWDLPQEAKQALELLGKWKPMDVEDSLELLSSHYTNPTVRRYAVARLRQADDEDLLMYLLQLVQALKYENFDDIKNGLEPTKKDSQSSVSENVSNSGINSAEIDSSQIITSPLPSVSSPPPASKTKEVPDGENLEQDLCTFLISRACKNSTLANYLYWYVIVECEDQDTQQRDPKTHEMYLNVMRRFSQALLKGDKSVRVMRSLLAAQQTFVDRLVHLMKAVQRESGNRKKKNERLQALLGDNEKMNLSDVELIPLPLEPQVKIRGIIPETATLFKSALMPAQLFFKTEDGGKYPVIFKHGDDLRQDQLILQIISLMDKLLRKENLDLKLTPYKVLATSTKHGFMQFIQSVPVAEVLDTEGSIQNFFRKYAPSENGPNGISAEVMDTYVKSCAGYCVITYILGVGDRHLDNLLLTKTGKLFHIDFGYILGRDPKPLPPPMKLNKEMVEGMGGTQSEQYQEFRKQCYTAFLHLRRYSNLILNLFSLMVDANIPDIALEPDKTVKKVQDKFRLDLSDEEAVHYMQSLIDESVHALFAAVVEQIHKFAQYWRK
# UniProt Q93096, sequence (Q93096 whole entry, looked up): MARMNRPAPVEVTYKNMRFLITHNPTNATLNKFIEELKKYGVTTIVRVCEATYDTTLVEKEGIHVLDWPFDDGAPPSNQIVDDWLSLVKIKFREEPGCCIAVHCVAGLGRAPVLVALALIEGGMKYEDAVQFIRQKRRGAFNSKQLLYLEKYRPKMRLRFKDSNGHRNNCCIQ
# UniProt P09884, sequence (P09884 whole entry, looked up): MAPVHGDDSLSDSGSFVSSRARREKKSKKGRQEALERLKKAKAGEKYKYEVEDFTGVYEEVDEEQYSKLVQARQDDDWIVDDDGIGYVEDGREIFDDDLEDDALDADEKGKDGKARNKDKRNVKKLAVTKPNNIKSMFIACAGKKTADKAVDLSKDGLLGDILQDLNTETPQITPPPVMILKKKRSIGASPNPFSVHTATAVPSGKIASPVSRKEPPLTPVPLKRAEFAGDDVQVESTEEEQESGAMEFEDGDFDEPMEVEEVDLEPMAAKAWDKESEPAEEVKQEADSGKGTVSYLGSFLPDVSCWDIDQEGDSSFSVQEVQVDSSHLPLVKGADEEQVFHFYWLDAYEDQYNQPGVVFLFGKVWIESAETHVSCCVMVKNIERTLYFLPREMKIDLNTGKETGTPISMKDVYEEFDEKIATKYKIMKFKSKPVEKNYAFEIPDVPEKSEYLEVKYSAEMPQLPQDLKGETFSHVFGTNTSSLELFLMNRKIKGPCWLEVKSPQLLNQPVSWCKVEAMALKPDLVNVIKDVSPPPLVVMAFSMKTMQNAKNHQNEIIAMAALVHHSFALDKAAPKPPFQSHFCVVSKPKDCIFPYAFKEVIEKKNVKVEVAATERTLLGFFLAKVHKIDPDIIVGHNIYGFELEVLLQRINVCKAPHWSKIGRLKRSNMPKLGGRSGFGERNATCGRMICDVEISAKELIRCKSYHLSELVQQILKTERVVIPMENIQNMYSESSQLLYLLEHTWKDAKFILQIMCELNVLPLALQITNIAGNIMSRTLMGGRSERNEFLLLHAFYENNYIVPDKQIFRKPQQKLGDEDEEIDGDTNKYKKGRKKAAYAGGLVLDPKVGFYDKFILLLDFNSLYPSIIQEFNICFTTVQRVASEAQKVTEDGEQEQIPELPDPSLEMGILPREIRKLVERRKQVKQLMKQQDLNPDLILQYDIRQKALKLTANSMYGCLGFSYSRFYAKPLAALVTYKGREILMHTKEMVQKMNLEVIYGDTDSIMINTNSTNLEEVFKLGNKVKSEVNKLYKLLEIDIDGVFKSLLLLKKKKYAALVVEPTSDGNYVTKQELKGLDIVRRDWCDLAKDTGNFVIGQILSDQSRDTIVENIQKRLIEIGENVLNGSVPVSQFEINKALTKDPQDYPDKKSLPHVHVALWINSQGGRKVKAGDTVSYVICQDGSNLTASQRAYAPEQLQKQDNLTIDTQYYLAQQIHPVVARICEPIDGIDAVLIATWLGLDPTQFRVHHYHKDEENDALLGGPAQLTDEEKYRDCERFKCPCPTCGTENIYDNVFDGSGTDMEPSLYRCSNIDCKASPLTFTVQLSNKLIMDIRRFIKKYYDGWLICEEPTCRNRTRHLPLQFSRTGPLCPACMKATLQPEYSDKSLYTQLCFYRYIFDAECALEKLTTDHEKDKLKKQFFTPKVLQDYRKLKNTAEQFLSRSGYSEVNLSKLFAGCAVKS
# UniProt O94880, sequence (O94880 whole entry, looked up): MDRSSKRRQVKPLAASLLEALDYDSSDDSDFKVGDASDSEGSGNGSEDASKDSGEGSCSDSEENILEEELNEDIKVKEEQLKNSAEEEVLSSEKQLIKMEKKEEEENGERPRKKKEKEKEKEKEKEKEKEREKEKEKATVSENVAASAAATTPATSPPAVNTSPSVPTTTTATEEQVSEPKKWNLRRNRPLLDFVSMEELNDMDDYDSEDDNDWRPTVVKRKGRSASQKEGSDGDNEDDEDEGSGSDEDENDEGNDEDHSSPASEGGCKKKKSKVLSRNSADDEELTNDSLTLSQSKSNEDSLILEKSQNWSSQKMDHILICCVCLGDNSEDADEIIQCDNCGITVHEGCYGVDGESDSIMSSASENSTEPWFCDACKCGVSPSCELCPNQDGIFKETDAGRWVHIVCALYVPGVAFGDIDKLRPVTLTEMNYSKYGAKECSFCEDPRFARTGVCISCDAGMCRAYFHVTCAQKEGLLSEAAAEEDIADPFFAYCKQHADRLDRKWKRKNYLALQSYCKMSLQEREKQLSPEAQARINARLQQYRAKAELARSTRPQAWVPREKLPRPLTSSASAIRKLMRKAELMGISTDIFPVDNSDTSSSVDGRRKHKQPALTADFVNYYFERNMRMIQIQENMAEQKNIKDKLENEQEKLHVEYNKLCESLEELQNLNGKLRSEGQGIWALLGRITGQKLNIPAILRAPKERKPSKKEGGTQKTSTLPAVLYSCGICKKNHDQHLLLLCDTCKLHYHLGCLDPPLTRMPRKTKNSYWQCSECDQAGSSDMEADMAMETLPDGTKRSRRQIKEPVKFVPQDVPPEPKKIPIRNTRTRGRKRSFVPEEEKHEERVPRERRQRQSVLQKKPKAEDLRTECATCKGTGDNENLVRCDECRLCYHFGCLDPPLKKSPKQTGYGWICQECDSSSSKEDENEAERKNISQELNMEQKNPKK
# UniProt P06454, sequence (P06454 whole entry, looked up): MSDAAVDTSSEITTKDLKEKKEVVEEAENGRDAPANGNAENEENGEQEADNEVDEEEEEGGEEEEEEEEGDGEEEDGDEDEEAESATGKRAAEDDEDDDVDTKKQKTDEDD
row,Target,log2 fold change
1,PRKD2 isoform 3 (UniProt Q9BZL6),0.001
2,PIK3C3 (UniProt Q8NEB9),-0.041
3,PCLAF (UniProt Q15004),0.053
4,PRKRA (UniProt O75569),-0.002
5,PSTPIP2 (UniProt Q9H939),0
6,PRIM1 (UniProt P49642),0.009
7,PRKAR2B (UniProt P31323),-0.028
8,PPP3CA isoform 2 (UniProt Q08209),-0.026
9,PPP2R5B (UniProt Q15173),-0.08
10,PTMA isoform 2 (UniProt P06454),0.098
11,PDE2A (UniProt O00408),0.012
12,PDCD6IP (UniProt Q8WUM4),-0.077
13,PRPF6 (UniProt O94906),-0.006
14,PDS5A (UniProt Q29RF7),-0.049
15,PIP4K2C (UniProt Q8TBX8),-0.12
16,PYCR2 (UniProt Q96C36),0.007
17,POLA1 (UniProt P09884),0.006
18,PIK3R1 (UniProt P27986),-0.014
19,PPP1R12B isoform 6 (UniProt O60237),0.043

row,Target,log2 fold change
1,PUM1 isoform 3 (UniProt Q14671),-0.057
2,PXMP4 (UniProt Q9Y6I8),-0.096
3,PCBP2 (UniProt F8W0G4),0.16
4,POC5 (UniProt Q8NA72),0.016
5,PDCD10 (UniProt Q9BUL8),-0.005
6,PLIN2 (UniProt Q99541),-0.138
7,PRIMPOL (UniProt Q96LW4),0.009
8,PDCD4 (UniProt Q53EL6),-0.026
9,PHACTR4 isoform 2 (UniProt Q8IZ21),0.03
10,PTP4A1 (UniProt Q93096),0.047
11,PRAME (UniProt P78395),-0.009
12,PLEKHF1 (UniProt Q96S99),-0.019
13,PIK3R2 (UniProt O00459),0.002
14,PGRMC1 (UniProt O00264),0.073
15,PPCDC (UniProt Q96CD2),-0.02
16,PTPN6 isoform 4 (UniProt P29350),0.12
17,PWP2 (UniProt Q15269),-0.004
18,PHC1 (UniProt P78364),0.025
19,PHF14 (UniProt O94880),0.048

# Compound: CC1=C(SC2=C1C(=N[C@H](C3=NN=C(N32)C)CC(=O)N)C4=CC=C(C=C4)Cl)C
# Test: as above
# How it was run: as §1
row,Target,log2 fold change
1,PRKD2 isoform 3 (UniProt Q9BZL6),-0.031
2,PIK3C3 (UniProt Q8NEB9),-0.032
3,PCLAF (UniProt Q15004),0.016
4,PRKRA (UniProt O75569),0.027
5,PSTPIP2 (UniProt Q9H939),-0.01
6,PRIM1 (UniProt P49642),-0.051
7,PRKAR2B (UniProt P31323),0.018
8,PPP3CA isoform 2 (UniProt Q08209),-0.115
9,PPP2R5B (UniProt Q15173),-0.037
10,PTMA isoform 2 (UniProt P06454),-0.016
11,PDE2A (UniProt O00408),0.067
12,PDCD6IP (UniProt Q8WUM4),0.086
13,PRPF6 (UniProt O94906),0.015
14,PDS5A (UniProt Q29RF7),-0.031
15,PIP4K2C (UniProt Q8TBX8),-0.062
16,PYCR2 (UniProt Q96C36),0.036
17,POLA1 (UniProt P09884),0.01
18,PIK3R1 (UniProt P27986),-0.065
19,PPP1R12B isoform 6 (UniProt O60237),0.033

row,Target,log2 fold change
1,PUM1 isoform 3 (UniProt Q14671),0.048
2,PXMP4 (UniProt Q9Y6I8),-0.022
3,PCBP2 (UniProt F8W0G4),0.052
4,POC5 (UniProt Q8NA72),-0.052
5,PDCD10 (UniProt Q9BUL8),0.02
6,PLIN2 (UniProt Q99541),0.015
7,PRIMPOL (UniProt Q96LW4),0.009
8,PDCD4 (UniProt Q53EL6),0.005
9,PHACTR4 isoform 2 (UniProt Q8IZ21),0
10,PTP4A1 (UniProt Q93096),0.006
11,PRAME (UniProt P78395),0.014
12,PLEKHF1 (UniProt Q96S99),0.034
13,PIK3R2 (UniProt O00459),-0.058
14,PGRMC1 (UniProt O00264),-0.038
15,PPCDC (UniProt Q96CD2),0.034
16,PTPN6 isoform 4 (UniProt P29350),0.029
17,PWP2 (UniProt Q15269),-0.042
18,PHC1 (UniProt P78364),0.001
19,PHF14 (UniProt O94880),0.025
